The record followed here is article PMC7862700, “An all-to-all approach to the identification of sequence-specific readers for epigenetic DNA modifications on cytosine”.

Holding throughout (assay): DAPPL (digital affinity profiling via proximity ligation, sequencing); 10 mM Tris-HCl pH 7.5, 50 mM NaCl, 1 mM DTT, 4% glycerol, room temperature, 30 min; GST-TFs on glutathione beads, 16-mer random dsDNA library, 0.1% formaldehyde crosslink after washing; high values mean tight binding
The target in one experiment is T1, FLI1 (Homo sapiens, UniProt Q01543 1-452).
T1 sequence: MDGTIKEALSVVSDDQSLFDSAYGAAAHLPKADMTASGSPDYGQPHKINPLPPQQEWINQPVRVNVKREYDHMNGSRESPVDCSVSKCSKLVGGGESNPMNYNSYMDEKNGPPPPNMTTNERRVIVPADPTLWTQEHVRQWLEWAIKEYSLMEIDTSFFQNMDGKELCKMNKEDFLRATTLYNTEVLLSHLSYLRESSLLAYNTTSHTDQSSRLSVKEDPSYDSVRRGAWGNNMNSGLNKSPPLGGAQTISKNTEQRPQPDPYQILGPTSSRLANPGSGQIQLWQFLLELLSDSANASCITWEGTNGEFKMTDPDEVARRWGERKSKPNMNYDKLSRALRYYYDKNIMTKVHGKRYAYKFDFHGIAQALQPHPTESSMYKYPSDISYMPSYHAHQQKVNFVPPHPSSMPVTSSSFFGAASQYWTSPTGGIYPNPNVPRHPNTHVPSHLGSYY
The conditions noted are these: protein: recombinant; tags: N-terminal GST; dsDNA, one strand shown. The procedure, abridged:
(§1)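 Human transcription factors were made in yeast as GST fusions, captured on glutathione beads and barcoded with DNA. With a tag-only sample included, the pool was incubated with 200 nmole of a random double-stranded 16-mer DNA library in Tris/NaCl/DTT/glycerol buffer at room temperature for 30 min, then crosslinked with 0.1% formaldehyde after washing, ligated by proximity, amplified and sequenced. For binding signal, each hexamer's read frequency for a factor is divided by its frequency for the tag-only sample.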

For a further experiment, the target named is T2, ELK1 (Homo sapiens, UniProt P19419 1-428).
T2 sequence: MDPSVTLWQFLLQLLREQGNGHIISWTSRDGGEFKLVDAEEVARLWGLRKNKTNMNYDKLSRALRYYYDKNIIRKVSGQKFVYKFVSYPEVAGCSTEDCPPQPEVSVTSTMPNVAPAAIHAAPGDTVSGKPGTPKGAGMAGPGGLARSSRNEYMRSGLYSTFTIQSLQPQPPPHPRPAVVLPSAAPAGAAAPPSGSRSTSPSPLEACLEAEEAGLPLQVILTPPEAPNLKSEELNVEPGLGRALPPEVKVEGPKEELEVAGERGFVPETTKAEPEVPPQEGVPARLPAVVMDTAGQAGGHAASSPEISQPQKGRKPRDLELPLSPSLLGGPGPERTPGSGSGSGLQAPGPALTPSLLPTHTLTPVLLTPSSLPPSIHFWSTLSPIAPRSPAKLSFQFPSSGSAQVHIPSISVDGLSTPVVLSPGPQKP
Particulars: protein: recombinant; tags: N-terminal GST; dsDNA, one strand shown. The procedure, abridged:
as §1

Another experiment has as its target T3, GABPA (Homo sapiens, UniProt Q06546 1-454).
T3 sequence: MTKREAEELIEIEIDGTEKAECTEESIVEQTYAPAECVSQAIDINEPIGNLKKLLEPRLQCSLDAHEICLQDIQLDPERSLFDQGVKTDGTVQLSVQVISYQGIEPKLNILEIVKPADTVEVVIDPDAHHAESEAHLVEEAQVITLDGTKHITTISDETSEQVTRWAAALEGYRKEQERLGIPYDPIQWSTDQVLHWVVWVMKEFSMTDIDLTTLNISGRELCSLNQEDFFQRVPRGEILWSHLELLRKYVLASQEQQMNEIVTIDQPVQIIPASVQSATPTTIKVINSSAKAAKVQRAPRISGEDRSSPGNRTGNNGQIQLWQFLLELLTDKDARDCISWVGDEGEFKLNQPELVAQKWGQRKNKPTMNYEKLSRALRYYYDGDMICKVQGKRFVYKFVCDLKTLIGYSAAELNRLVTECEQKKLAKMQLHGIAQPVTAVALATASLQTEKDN
Particulars: protein: recombinant; tags: N-terminal GST; dsDNA, one strand shown. The procedure, abridged: as §1

Another experiment has as its target T4, ERG (Homo sapiens, UniProt P11308 1-479).
T4 sequence: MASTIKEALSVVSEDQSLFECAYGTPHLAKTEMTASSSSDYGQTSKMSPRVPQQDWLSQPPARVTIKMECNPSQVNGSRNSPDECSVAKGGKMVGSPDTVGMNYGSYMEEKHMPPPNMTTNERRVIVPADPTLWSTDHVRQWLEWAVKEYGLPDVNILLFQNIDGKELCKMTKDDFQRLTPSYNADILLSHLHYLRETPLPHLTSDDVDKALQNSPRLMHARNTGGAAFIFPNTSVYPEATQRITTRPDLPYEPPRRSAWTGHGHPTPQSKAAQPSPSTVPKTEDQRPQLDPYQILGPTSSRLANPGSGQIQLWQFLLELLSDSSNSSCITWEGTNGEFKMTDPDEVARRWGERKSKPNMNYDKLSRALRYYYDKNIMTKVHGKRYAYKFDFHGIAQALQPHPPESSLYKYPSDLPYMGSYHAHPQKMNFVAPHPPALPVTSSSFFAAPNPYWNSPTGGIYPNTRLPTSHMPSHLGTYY
Particulars: protein: recombinant; tags: N-terminal GST; dsDNA, one strand shown. The essentials:
as §1

Another experiment has as its target ELF1 (Homo sapiens, UniProt P32519 1-619). The conditions noted are these: protein: recombinant; tags: N-terminal GST; dsDNA, one strand shown. The essentials:
as §1

The next experiment addresses T5, EHF (Homo sapiens, UniProt Q9NZC4 1-300).
T5 sequence: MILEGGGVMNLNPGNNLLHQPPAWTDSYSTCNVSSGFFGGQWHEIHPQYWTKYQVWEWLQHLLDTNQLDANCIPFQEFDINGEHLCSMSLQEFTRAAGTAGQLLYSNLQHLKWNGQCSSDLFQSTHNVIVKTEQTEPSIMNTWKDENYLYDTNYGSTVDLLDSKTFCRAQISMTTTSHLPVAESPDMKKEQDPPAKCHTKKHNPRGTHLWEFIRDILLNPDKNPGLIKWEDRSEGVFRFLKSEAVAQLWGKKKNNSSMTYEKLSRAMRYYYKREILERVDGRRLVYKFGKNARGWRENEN
Particulars: protein: recombinant; tags: N-terminal GST; dsDNA, one strand shown. The essentials: as §1

In the next experiment the target is SPI1 (Homo sapiens, UniProt P17947 1-270). Particulars: protein: recombinant; tags: N-terminal GST; dsDNA, one strand shown. The essentials: as §1
In another experiment the target is SPIB (Homo sapiens, UniProt Q01892 1-262). Particulars: protein: recombinant; tags: N-terminal GST; dsDNA, one strand shown. The procedure, abridged:
as §1

The target of a further experiment is T6, ELK3 (Homo sapiens, UniProt P41970 1-407).
T6 sequence: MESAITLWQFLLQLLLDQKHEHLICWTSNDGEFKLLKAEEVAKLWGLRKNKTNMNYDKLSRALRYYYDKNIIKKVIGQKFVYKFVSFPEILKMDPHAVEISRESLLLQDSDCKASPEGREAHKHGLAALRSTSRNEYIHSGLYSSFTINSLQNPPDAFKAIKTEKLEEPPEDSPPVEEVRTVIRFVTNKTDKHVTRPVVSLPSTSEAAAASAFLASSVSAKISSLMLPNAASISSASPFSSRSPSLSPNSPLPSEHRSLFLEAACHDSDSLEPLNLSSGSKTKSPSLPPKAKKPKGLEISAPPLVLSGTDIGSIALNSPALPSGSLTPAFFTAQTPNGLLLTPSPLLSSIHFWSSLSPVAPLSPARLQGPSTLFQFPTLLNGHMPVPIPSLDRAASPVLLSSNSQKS
The conditions noted are these: protein: recombinant; tags: N-terminal GST; dsDNA, one strand shown. The procedure, abridged: as §1

The target of a further experiment is T7, FEV (Homo sapiens, UniProt Q99581 1-238).
T7 sequence: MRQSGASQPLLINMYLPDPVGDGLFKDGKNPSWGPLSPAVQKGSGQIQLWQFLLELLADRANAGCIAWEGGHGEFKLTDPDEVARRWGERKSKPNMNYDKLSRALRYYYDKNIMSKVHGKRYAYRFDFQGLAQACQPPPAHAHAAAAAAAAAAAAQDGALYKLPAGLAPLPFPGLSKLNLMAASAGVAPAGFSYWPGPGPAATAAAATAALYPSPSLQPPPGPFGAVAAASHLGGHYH
Particulars: protein: recombinant; tags: N-terminal GST; dsDNA, one strand shown. The essentials:
as §1

A further experiment concerns the target ETV5 (Homo sapiens, UniProt P41161 1-510). Particulars: protein: recombinant; tags: N-terminal GST; dsDNA, one strand shown. The essentials:
as §1

The target of the next experiment is HSF1 (Homo sapiens, UniProt Q00613 1-529). Particulars: protein: recombinant; tags: N-terminal GST; chain copies: 3; dsDNA, one strand shown. The essentials: as §1
HSF1, sequence (Q00613 whole entry): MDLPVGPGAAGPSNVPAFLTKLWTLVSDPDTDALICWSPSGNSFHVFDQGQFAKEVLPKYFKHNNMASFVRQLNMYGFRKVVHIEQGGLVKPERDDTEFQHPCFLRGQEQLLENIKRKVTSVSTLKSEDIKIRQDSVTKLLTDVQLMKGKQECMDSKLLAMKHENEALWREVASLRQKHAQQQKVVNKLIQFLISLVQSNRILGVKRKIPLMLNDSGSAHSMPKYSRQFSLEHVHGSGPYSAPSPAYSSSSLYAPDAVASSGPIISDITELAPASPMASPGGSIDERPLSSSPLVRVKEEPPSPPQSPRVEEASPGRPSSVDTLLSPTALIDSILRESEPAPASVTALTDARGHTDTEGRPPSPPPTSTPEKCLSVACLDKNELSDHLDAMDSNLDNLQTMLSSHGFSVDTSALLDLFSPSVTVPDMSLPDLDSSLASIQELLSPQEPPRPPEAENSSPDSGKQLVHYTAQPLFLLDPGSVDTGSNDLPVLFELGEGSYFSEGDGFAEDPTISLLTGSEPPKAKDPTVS
The target of another experiment is T8, SPIC (Homo sapiens, UniProt Q8N5J4 1-248).
T8 sequence: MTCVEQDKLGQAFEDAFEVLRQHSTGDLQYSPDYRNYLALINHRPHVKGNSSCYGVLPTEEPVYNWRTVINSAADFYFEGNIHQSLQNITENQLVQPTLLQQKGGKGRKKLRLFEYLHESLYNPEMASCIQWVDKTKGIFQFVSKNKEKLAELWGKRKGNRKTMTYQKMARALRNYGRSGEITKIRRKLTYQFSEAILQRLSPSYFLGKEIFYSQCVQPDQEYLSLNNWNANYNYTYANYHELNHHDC
Particulars: protein: recombinant; tags: N-terminal GST; dsDNA, one strand shown. The essentials: as §1

The target in the next experiment is ELF4 (Homo sapiens, UniProt Q99607 1-663). Particulars: protein: recombinant; tags: N-terminal GST; dsDNA, one strand shown. The essentials: as §1
ELF4, sequence (Q99607 whole entry): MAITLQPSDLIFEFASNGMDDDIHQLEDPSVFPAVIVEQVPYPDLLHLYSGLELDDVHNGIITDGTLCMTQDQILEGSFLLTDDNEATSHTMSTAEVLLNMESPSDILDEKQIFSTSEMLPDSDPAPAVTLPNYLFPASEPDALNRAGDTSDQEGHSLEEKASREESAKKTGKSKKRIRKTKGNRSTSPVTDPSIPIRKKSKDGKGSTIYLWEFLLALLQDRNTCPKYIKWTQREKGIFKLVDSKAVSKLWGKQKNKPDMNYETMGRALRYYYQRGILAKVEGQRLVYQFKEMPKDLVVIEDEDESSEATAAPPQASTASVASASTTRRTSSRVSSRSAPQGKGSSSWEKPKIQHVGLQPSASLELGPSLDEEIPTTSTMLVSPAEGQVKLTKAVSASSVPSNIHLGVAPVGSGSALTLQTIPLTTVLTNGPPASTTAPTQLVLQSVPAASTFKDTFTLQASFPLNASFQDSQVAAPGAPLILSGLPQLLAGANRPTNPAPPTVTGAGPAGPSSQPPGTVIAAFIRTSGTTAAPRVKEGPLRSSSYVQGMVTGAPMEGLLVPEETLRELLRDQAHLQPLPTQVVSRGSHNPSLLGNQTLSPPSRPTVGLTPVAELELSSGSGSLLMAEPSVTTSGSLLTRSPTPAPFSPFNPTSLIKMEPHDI
The next experiment deals with T9, ELK4 (Homo sapiens, UniProt P28324-2 1-405).
T9 sequence: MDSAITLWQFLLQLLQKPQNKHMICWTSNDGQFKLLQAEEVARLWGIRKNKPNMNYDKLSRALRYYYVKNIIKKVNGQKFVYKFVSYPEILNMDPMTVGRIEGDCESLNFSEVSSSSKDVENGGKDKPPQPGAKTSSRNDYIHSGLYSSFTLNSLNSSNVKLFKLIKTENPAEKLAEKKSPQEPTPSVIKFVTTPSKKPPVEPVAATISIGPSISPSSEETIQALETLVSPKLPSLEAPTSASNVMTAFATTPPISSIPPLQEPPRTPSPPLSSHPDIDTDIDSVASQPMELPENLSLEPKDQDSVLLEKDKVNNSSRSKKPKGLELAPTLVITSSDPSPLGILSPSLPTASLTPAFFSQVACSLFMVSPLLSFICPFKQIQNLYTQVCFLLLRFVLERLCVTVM
The conditions noted are these: protein: recombinant; tags: N-terminal GST; dsDNA, one strand shown. The essentials:
as §1

In another experiment the target is T10, ETV2 (Homo sapiens, UniProt O00321 1-342).
T10 sequence: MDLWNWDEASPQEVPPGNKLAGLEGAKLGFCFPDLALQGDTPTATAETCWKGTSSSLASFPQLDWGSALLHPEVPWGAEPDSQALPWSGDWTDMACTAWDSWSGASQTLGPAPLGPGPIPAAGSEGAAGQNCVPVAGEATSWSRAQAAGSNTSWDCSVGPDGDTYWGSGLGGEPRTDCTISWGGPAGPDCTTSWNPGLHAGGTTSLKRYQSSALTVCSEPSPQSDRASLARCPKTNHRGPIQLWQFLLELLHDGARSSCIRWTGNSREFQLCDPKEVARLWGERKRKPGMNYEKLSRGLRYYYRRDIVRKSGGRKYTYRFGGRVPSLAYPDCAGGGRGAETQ
The conditions noted are these: protein: recombinant; tags: N-terminal GST; dsDNA, one strand shown. The essentials:
as §1

For another experiment, the target named is T11, ELF3 (Homo sapiens, UniProt P78545 1-371).
T11 sequence: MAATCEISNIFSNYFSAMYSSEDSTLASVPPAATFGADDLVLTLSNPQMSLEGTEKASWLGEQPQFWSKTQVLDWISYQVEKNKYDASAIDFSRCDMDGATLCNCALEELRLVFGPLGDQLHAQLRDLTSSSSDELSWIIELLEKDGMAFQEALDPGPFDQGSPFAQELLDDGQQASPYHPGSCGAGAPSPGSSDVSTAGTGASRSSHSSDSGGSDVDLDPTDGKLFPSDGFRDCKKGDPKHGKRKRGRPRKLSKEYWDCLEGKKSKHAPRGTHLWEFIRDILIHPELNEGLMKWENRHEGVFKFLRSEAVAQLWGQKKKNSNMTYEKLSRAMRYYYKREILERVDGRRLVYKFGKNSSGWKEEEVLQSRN
Particulars: protein: recombinant; tags: N-terminal GST; dsDNA, one strand shown. The procedure, abridged: as §1

For the next experiment, the target named is CRX (Homo sapiens, UniProt O43186 1-299). The conditions noted are these: protein: recombinant; tags: N-terminal GST; dsDNA, one strand shown. The essentials: as §1
CRX, sequence (O43186 whole entry): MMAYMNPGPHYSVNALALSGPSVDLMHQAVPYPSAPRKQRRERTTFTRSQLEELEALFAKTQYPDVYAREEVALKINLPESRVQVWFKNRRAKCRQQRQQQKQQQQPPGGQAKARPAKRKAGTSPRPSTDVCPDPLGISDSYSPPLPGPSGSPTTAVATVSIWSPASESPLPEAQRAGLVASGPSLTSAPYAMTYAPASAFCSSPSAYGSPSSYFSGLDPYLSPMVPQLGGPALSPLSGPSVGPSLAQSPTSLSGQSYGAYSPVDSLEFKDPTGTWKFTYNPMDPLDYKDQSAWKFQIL
The next experiment has as its target ETV1 (Homo sapiens, UniProt P50549 1-477). Particulars: protein: recombinant; tags: N-terminal GST; dsDNA, one strand shown. The procedure, abridged:
as §1

ETV5, sequence (P41161 whole entry): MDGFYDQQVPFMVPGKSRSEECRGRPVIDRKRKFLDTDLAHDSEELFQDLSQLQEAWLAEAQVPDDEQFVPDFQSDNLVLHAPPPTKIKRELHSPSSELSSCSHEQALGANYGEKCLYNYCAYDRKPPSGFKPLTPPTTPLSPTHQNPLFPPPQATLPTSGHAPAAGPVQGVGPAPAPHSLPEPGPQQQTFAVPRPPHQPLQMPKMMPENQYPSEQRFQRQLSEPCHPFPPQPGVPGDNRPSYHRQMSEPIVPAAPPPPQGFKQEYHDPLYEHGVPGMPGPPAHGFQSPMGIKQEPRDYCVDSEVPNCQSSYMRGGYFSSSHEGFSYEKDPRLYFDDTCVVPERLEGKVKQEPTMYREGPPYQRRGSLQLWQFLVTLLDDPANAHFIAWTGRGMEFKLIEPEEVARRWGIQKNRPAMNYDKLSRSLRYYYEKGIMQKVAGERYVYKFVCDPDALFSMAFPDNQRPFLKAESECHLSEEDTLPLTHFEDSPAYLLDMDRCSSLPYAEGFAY
ELF1, sequence (P32519 whole entry): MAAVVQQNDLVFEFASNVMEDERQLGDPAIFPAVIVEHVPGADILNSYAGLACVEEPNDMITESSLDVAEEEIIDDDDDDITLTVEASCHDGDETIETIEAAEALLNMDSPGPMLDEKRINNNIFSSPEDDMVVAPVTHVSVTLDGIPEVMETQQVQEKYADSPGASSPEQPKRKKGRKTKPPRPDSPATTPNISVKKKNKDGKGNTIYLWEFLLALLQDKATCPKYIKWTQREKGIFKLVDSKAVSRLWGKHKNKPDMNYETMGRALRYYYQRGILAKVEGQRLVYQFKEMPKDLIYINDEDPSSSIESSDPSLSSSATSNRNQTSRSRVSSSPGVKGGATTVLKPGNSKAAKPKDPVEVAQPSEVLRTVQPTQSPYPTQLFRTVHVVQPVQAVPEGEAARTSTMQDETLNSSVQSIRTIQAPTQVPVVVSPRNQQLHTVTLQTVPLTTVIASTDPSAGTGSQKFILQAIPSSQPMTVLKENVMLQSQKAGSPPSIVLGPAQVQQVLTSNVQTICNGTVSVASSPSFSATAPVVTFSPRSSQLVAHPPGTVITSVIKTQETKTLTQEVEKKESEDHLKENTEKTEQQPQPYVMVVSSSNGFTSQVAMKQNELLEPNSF
ETV1, sequence (P50549 whole entry): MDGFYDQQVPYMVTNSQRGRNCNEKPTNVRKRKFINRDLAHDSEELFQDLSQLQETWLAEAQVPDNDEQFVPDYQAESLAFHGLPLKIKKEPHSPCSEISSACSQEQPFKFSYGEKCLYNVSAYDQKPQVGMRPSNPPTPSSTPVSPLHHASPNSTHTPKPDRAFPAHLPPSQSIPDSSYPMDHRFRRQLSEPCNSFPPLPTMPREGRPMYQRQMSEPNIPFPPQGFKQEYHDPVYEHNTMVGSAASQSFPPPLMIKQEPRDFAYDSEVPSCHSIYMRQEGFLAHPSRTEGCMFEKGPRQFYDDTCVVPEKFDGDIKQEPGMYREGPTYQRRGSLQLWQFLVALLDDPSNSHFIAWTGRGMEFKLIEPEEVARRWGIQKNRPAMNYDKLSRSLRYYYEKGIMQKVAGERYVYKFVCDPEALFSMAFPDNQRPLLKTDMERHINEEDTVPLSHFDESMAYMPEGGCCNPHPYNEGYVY
SPIB, sequence (Q01892 whole entry): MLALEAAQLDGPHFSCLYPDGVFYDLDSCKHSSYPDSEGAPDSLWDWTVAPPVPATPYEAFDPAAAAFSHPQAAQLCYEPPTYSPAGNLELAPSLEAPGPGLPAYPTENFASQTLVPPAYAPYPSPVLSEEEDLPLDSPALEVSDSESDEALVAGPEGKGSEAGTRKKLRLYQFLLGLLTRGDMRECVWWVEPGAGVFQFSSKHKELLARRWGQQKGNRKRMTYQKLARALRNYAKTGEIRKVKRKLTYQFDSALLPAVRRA

For the sequence AACTAT, the binding signal in the experiment with FLI1 was 1.37 fold enrichment (6-mer frequency, TF over GST control); with ELK1, 1.36 fold enrichment (6-mer frequency, TF over GST control); with GABPA it was 1.38 fold enrichment (6-mer frequency, TF over GST control); in the experiment with ERG, 1.36 fold enrichment (6-mer frequency, TF over GST control); in the experiment with ELF1, 1.29 fold enrichment (6-mer frequency, TF over GST control); with EHF it was 1.36 fold enrichment (6-mer frequency, TF over GST control). The binding signal in the experiment with SPI1 is 1.33 fold enrichment (6-mer frequency, TF over GST control); with SPIB it was 1.29 fold enrichment (6-mer frequency, TF over GST control); with ELK3, 1.36 fold enrichment (6-mer frequency, TF over GST control); with FEV it was 1.31 fold enrichment (6-mer frequency, TF over GST control); in the experiment with ETV5, 1.37 fold enrichment (6-mer frequency, TF over GST control); in the experiment with HSF1 it was 1.33 fold enrichment (6-mer frequency, TF over GST control). For the same sequence, the binding signal with SPIC is 1.43 fold enrichment (6-mer frequency, TF over GST control); in the experiment with ELF4, 1.36 fold enrichment (6-mer frequency, TF over GST control); with ELK4, 1.45 fold enrichment (6-mer frequency, TF over GST control); with ETV2 it was 1.49 fold enrichment (6-mer frequency, TF over GST control); with ELF3 it was 1.26 fold enrichment (6-mer frequency, TF over GST control); with CRX, 1.26 fold enrichment (6-mer frequency, TF over GST control). For the same sequence, in the experiment with ETV1, the binding signal is 1.43 fold enrichment (6-mer frequency, TF over GST control).
